TbPYK inhibitor – qHTS of Trypanosoma Brucei Inhibitors | AID 624173, 2012 | 410,000 tested, 0.12% active | TbPYK enzyme, Kinase-Glo Plus ATP luminescence, 45 min | Potency, µM (doses to about 76.8 µM), for inactives: at the highest dose activity, negative = inhibition, most hits filed as inhibitors | pyruvate kinase (Trypanosoma brucei), Q57TT1; note: potency is the fitted concentration of half-maximal effect; % is set by controls: 0 for no effect and ±100 for the full control effect; nearly all actives have a fitted effect of over 50% in size
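Glycolytic pyruvate kinase of T. brucei was incubated with substrate, test compound and 130 uM ADP for 45 minutes at room temperature. Luminescent Kinase-Glo Plus signal was measured after 10 minutes.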
LmPK inhibitor – qHTS Assay for Inhibitors of Leishmania Mexicana Pyruvate Kinase (LmPK); Q27686; purified LmPK, Kinase-Glo ATP luminescence, 1 h; Potency, µM (highest dose often 57.5 µM), for the others: top-dose activity change, negative = inhibition, hits mostly inhibitors; 290,000 tested, 0.37% active; AID 1721, 2009; note: potency is the fitted concentration of half-maximal effect; % is set by controls: 0 for no effect and ±100 for the full control effect
Target sequence (Q27686 whole entry, looked up): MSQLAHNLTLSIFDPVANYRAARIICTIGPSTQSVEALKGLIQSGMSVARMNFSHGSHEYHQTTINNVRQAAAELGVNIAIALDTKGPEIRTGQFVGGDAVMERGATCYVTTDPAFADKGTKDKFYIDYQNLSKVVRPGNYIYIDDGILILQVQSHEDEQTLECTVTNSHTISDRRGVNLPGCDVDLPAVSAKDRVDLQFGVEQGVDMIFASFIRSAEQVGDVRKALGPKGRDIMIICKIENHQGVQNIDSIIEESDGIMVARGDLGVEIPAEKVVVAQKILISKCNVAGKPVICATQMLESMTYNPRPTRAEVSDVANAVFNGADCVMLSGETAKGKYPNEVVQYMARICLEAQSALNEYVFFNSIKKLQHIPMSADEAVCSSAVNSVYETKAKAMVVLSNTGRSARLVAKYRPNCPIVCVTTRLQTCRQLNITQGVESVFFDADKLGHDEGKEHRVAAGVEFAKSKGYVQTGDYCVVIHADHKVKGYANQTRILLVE
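Purified LmPK (0.1 nM) with 0.5 mM PEP and 0.1 mM ADP in imidazole buffer pH 7.2 with MgCl2/KCl, 1 h at room temperature. ATP formed was read by luciferase luminescence and normalized to no-enzyme and uninhibited controls.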
RE007 growth inh – qHTS Assay for Inhibitors of the HIV-1 protein Vpr | 360,000 tested, 0.21% active | AID 651644, 2012 | S. pombe RE007 Vpr strain, BacTiter-Glo ATP luminescence, 24 h | Potency, µM (highest dose often 92.2 µM), inactives show at the highest dose activity change, negative = less growth, usual class: inhibitors; active = well fitted falling curve with a large enough effect; inconclusive = small, poorly fitted or top-dose-only effect; inactive = no such curve, though single readings can be large or run the other way; note: potency is the fitted concentration of half-maximal effect; % is set by controls: 0 for no effect and ±100 for the full control effect; nearly all actives have a fitted effect of over 50% in size
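Fission yeast strain RE007, carrying one chromosomally integrated HIV-1 vpr copy, was seeded at OD 0.01 in PMG+AL medium with 23 nL pinned compound. After 24 h at 30 °C and 99% humidity, viability was read by BacTiter-Glo luminescence.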
CHX counter – Cycloheximide Counterscreen for Small Molecule Inhibitors of Shiga Toxin. cell reporter, cycloheximide protein synthesis inhibition counterscreen. max response, %. 300,000 tested, 12% active; in the data active = max response mostly above about 13%, no sharp cut-off; inactive = mostly below about 14%; note: read at 38.3 µM for the half of the compounds with a filed dose; 0% is about no effect
FBPA Giardia inh – qHTS Assay for Inhibitors of Fructose-1,6-bisphosphate Aldolase from Giardia Lamblia; A8B2U2; purified Giardia FBPA; Potency, µM (series often up to 59.6 µM), for the others: at the highest dose activity, negative = inhibition, hits mostly inhibitors; 290,000 tested, 0.71% active; note: potency is the fitted concentration of half-maximal effect; % is set by controls: 0 for no effect and ±100 for the full control effect; nearly all actives have a fitted effect of over 55% in size
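40 nM FBPA preincubated 10 min at RT with compound (up to 57.5 uM final), then substrate plus GAPDH/TPI/NAD/arsenate coupling and diaphorase/resazurin added. Fluorescence read after 20 min at RT, 525/598 nm.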
Shiga toxin inh – A qHTS for Small Molecule Inhibitors of Shiga Toxin | inhibition, % at 38.7 µM | Vero cells, Shiga toxin protein synthesis inhibition reporter | 290,000 tested, 9.2% active | AID 2315, 2010; in the data active = inhibition mostly above about 28%, no sharp cut-off; inactive = mostly below about 43%; note: 0% is about no effect
The depositor's hits bear a star; i = inactive; ? = inconclusive; nt = no result shown; [ ] = dose if it differs, or a comment. Shown is part of a subset that was picked to be rich in hits. Unless noted, calls come from the whole dose curve; as a rule, active = well fitted curve in the direction sought with a large enough effect; inconclusive = small, poorly fitted or top-dose-only effect, or another doubt; inactive = no such curve, though single readings can be large; an effect the other way counts as inactive or inconclusive.

SMILES | TbPYK inhibitor | LmPK inhibitor | RE007 growth inh | CHX counter | FBPA Giardia inh | Shiga toxin inh
O=C(Nc1ccc2[nH]ncc2c1)c1ccc(F)cc1 | -3% | -8% | 3% | 19* | -1% | 55*
O=C1C(=O)c2cccc3cccc1c23 | -9% | 9% | ? | -1 | ? | -3
Cn1cc(C2CC(c3ccccc3)=NN2C(=O)c2ccccc2)c2ccccc21 (stereo unspecified) | 2% | 1% | -4% | 22* | 1% | 41
CCOc1ccc(C(=O)N(CC)CC(=O)Nc2ccc3c(c2)OCCO3)cc1 | -3% | nt | 7% | nt | nt | nt
Clc1ccc(Cn2ncc3c(N4CCN(c5ccccc5)CC4)ncnc32)cc1 | 7% | nt | 0% | nt | nt | nt
CC(CNC(=O)C1CCN(S(=O)(=O)c2ccc3c(ccn3C)c2)CC1)c1ccccc1 (stereo unspecified) | 0% | nt | nt | nt | nt | nt
O=C(CSc1nnc(-c2ccco2)n1Cc1ccccc1)c1ccccc1 | -19% | 2% | 6% | 38* | 0% | 72*
COc1ccc(CN(C)c2ncnc3sccc23)c(OC)c1OC | 4% | 0% | 43% | -2 | 1% | -3
O=c1[nH]c(COc2ccccc2)nc2ccccc12 | 2% | -9% | 2% | 25* | 1% | 49*
COc1ccc(/C=C2\SC(=Nc3ccccc3OC)NC2=O)cc1 | 4% | 1% | -22% | 20* | 0% | 69
COc1ccccc1OCc1ccc(C(=O)N2CCCCC2)o1 | -10% | -1% | -2% | 13* | -7% | 26
Fc1ccc(-c2nnc(CSc3nnc4ccccn34)o2)cc1 | 8% | -3% | -28% | 40* | 4% | 22
O=C(COC(=O)c1cccc(F)c1)Nc1ccc2c(c1)OCCO2 | -1% | nt | -20% | nt | nt | nt
C=CCSc1nnc(-c2ccc([N+](=O)[O-])cc2)o1 | -21% | -10% | -11% | 19* | -1% | 80
O=C(N/N=C/c1cc2ccccc2nc1Cl)[C@H]1C[C@@H]1c1ccccc1 | 1% | 0% | 4% | -2 | 5% | -16
CC(C)C1COC(c2cccc3ccccc23)=N1 (stereo unspecified) | -9% | ? | -9% | 76* | -7% | 136*
CCCCCCc1ccc(N2C[C@H](C)[C@@H](CC(=O)NCc3ccccc3)C2=O)cc1 | -3% | 2% | -12% | 8.5* | 3% | -1
CCC(C)(C)c1ccc2c(c1)C(=O)c1ccccc1C2=O | -2% | -19% | -14% | 62* | 4% | 37*
Oc1ccc(Br)cc1/C=N/n1cnc2ccccc21 | -3% | 2% | -22% | 41* | 1% | 60*
Cc1nc(NC(=O)c2ccc(F)cc2)sc1C(=O)Nc1ccc2c(c1)CCC2 | 10% | -9% | 11% | 7 | -7% | 16
Cc1ccccc1NC(=O)/C(C#N)=C\c1cn(CC(=O)O)c2ccccc12 | 3% | 1% | 4% | 8 | 7% | -16
COc1ccc(-c2nn3c(=O)cc(CN4CCN(C(=O)c5ccc(C(C)(C)C)cc5)CC4)nc3s2)cc1 | 1% | nt | nt | nt | nt | nt
COc1ccccc1NC(=O)Nc1ccc(F)c(F)c1 | -3% | ? | -19% | 66* | -23% | 81*
O=C(NCc1ccco1)c1cnc2ccccn2c1=O | -5% | 1% | 2% | 2 | -2% | -6
O=C(c1ccc(F)cc1)N1CCC(C(=O)N2CCN(c3ncccn3)CC2)CC1 | -8% | nt | 12% | nt | nt | nt
SMILES | TbPYK inhibitor | LmPK inhibitor | RE007 growth inh | CHX counter | FBPA Giardia inh | Shiga toxin inh
Cc1ccc(OCCCC(=O)Nc2ccc3c(c2)OCO3)cc1 | -10% | -1% | -8% | -4 | 1% | -8
COc1ccc(CCC(=O)Nc2ccc(C)c([N+](=O)[O-])c2)cc1 | 0% | 3% | nt | 4 | 0% | 19
CCCC(=O)NC(=S)NNC(=O)c1ccc([N+](=O)[O-])cc1 | -24% | -14% | -5% | -3 | ? | -13
Cc1ccc(-c2ccc(SCC(=O)N3CCCc4ccccc43)nn2)cc1 | nt | 2% | nt | 24* | 2% | 52*
CN(C)c1ccc(NC(=O)CCCc2ccccc2)cc1 | ? | -8% | 4% | 36* | ? | 100*
Cc1c(N=C/C=C/c2ccccc2)cnn1C | -4% | -4% | -20% | 23* | -23% | 33
CN(C)CCCNC(=O)c1ccc(/C=N/O)nc1 | -4% | -4% | 22% | 36* | 2% | 71
S=C(N/N=C1\CCc2ccccc21)NC1CCCCC1 | 0% | -2% | -17% | 32* | -1% | 112*
CN(C)C(CNC(=O)CCc1nc2ccccc2s1)c1ccccc1 (stereo unspecified) | 2% | 0% | 16% | 5 | 2% | -3
Cc1cccc(NC(=O)c2c(C)cc(C)nc2SCC(=O)Nc2c(C)cc(C)cc2C)c1 | 0% | nt | nt | nt | nt | nt
COc1ccc(Cl)cc1NC(=O)C1CCCO1 (stereo unspecified) | 4% | -2% | 5% | -9 | -9% | -15
CCOc1ccccc1/C=C(/NC(=O)c1ccccc1)C(=O)NCC(=O)O | -2% | 2% | 5% | -1 | 5% | -11
CCc1ccc(-c2nc(NC(=S)NC(=O)c3cccs3)sc2C)cc1 | 0% | 3% | 2% | -1 | -14% | -5
Cc1cccc(NC(=O)CNC(=O)c2cccs2)n1 | 4% | nt | 5% | nt | nt | nt
CC(C)Cn1c(SCC(=O)c2ccc(Cl)s2)nnc1-c1ccco1 | -6% | 0% | -3% | 33* | 1% | 72
CCCOc1cc(N)ccc1C(=O)OCCN(CC)CC | -4% | nt | -12%[18.4 µM] | nt | -3%[21.7 µM] | nt
CC(C)(C)c1ccc(C(=O)N2CCC(C(=O)NCC3CCCO3)CC2)cc1 (stereo unspecified) | 7% | -6% | 2% | 20* | -1% | 35
CNC1CC(N)[C@H](O)[C@@H](O[C@@H]2OC(CO)C3OC4(OC(C(N)CO)C(O)C(O)C4O)O[C@@H]3[C@H]2O)C1O (stereo partly specified) | -1% | nt | nt | nt | -2% | nt
Cc1cccn2cc(-c3cc4ccccc4oc3=O)nc12 | -6% | -18% | -4% | 53* | 11% | 111*
Cc1cc(NC(=O)CN2CCCCCCC2)no1 | 3% | 2% | 11% | -4 | -29% | -2
COCCNc1c(-c2cc3ccc(C)c(C)c3[nH]c2=O)nc2ccccn12 | -2% | 5% | -13% | 42* | 0% | 63*
C/C(CC(=O)Nc1cccc(C(F)(F)F)c1)=N\NC(=O)C1CCCCC1 | 0% | 3% | -11% | 27* | -9% | 55
COc1cccc(C2/C(=C(\O)c3ccc4c(c3)OCCO4)C(=O)C(=O)N2c2nnc(C)s2)c1 (stereo unspecified) | -5% | -11% | 8% | 17 | nt | 22
Cc1cc(NC(=O)CCC2CCCC2)no1 | 1% | 0% | 57% | 28* | 2% | 36
O=C(CCCSc1nnc(SCCCC(=O)c2ccc(F)cc2)s1)c1ccc(F)cc1 | -3% | -3% | 8% | 5 | 2% | -19
COc1cccc(NC(=S)N/N=C2/CCCCc3ccccc32)c1 | -3% | 8% | 2% | 42* | -3% | 55*
COC(=O)c1cn(Cc2ccccn2)c(=O)c2ccccc12 | -3% | 13% | 6% | 5 | 2% | -12

Screening results deposited in PubChem by National Center for Advancing Translational Sciences (NCATS).
